Reference: the supplement of paper PMC8047044
Where “and” joins values, the source holds several entries; their conditions need not be identical. Equal values may be shown once. Where a name gives a salt, the structure may show the parent alone.

Test system: Neuro-2a
Assay: neurite formation score, plate-normalized to DMSO control mean 5.04 (score (0-8 scale)); higher = more or longer neurites
Details: 0.1 µM
Description: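 Neuro-2a mouse neuroblastoma cells in PLL-coated 96-well plates were pre-treated for 1 h in DMEM(+) with each kinase inhibitor at 0.1 µM, then switched to serum-free DMEM(-) with inhibitor to induce neurite outgrowth and fixed about 2-3 h later. Three blinded observers scored neurite formation from 0 (no neurites) to 8 (long neurites on almost all cells).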

Going from `Cc1ccc(-c2csc3ncnc(SCCC(=O)O)c23)cc1` to `COc1ccccc1-c1cc(Nc2cccc(CS(N)(=O)=O)c2)ncn1`, the neurite formation score falls from 4.58 to 4.42.

Going from `CNC(=O)c1cc(Oc2ccc(NC(=O)Nc3cc(C(C)(C)C)nn3-c3ccc4ncccc4c3)c(F)c2)ccn1` [DCC-2036 (Rebastinib)] to `COc1cc2nccc(Oc3ccc(NC(=O)NC4CC4)c(Cl)c3)c2cc1C(N)=O` [Lenvatinib (E7080)], the neurite formation score rises from 3.92 to 4.38.

Compared with `Nc1nc(NCCNc2ncc(-n3ccnc3)c(-c3ccc(Cl)cc3Cl)n2)ccc1[N+](=O)[O-]`, `CCn1c(=O)c(-c2ccc(-c3cncs3)cc2Cl)cc2cnc(Nc3ccc(N4CCN(C)CC4)cc3)nc21` is lower in neurite formation score: 4.92 for the first, 4.25 for the second.

First: Cn1cnc2c(F)c(Nc3ccc(Br)cc3Cl)c(C(=O)NOCCO)cc21 [AZD6244 (Selumetinib)]
Second: C=CC(=O)Nc1ccc2ncnc(Nc3cccc(Br)c3)c2c1
The neurite formation score of the first is higher: 5.54 for the first, 3.71 for the second.

Going from `COc1cc(N2CCC(N)CC2)ccc1Nc1ncc(Cl)c(-c2c[nH]c3ccccc23)n1` to `CN1CCN(c2ccc(C(=O)Nc3n[nH]c4ccc(Cc5cc(F)cc(F)c5)cc34)c(NC3CCOCC3)c2)CC1` [Entrectinib], the neurite formation score falls from 4.92 to 0.751.

First: O=C1NCCc2[nH]c(-c3ccncc3)cc21
Second: O=C1NCCSc2c1sc1ccc(O)cc21
The neurite formation score of the first is higher: 5.92 for the first, 4.58 for the second.

First: O=C(/C=C/c1ccc(O)c(O)c1)c1ccc(O)cc1O [Butein]
Second: Oc1cccc(-c2nc(N3CCOCC3)c3oc4ncccc4c3n2)c1 [PI-103 Hydrochloride]
The neurite formation score of the first is lower: 4.38 for the first, 5.25 for the second.

Going from `Cc1ccccc1CN1C2=NCCN2C(=O)C2=C1CCN(Cc1ccccc1)C2` to `O=C(Cc1ccc(-c2ccc(OCCN3CCOCC3)cc2)cn1)NCc1ccccc1`, the neurite formation score falls from 4.25 to -0.243.

First: CN1CCN(CCOc2cc(OC3CCOCC3)c3c(Nc4c(Cl)ccc5c4OCO5)ncnc3c2)CC1 [Saracatinib (AZD0530)]
Second: CC(C)c1cc(CNc2nc(Nc3cc(C4CC4)[nH]n3)cc(N3CCN(C)CC3)n2)on1
The neurite formation score of the first is lower: 3.38 for the first, 4.92 for the second.

Compared with `Cc1ccc(S(=O)(=O)Nc2nc3ccccc3nc2Nc2ccc3nsnc3c2)cc1`, `Cc1ccc2c(Nc3ccc(Cl)cc3)nccc2c1Nc1ncccc1-c1ncnc2nc[nH]c12` [B-Raf inhibitor 1] is higher in neurite formation score: 4.09 for the first, 4.76 for the second.

First: Cc1cc2c(F)c(Oc3ncnn4cc(OC[C@@H](C)OC(=O)[C@H](C)N)c(C)c34)ccc2[nH]1
Second: Cc1ccc(C(=O)Nc2ccc(CN3CCN(C)CC3)c(C(F)(F)F)c2)cc1C#Cc1cnc2cccnn12
The neurite formation score of the first is higher: 4.04 for the first, 3.88 for the second.

Going from `Oc1cccc(-c2nc(N3CCOCC3)c3oc4ncccc4c3n2)c1` to `CCCCCCCCCCCCc1ccc(S(=O)(=O)Nc2nncs2)cc1`, the neurite formation score rises from 4.04 to 5.54.

`C[C@@H]1CCN(C(=O)CC#N)C[C@@H]1N(C)c1ncnc2[nH]ccc12` was tested, and the neurite formation score was 3.92 and 5.58.
